Here are results for eight compounds from PubChem BioAssay (EPA / NIEHS).

The nature of test [1]: ATG_CRE_CIS: Attagene CIS-FACTORIAL HepG2 Assay for human cAMP Responsive Element (CRE) binding protein 3 (AID 2282926). Particulars: HepG2 CRE cis-reporter, Attagene multiplexed mRNA; actives raise or lower the signal. A digest of the protocol:
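HepG2 cells transiently transfected with cis-element-driven multiple reporter transcription units; CRE reporter mRNA measured 24 h after dosing by RT-PCR, 6-FAM labelling, HpaI digestion and capillary electrophoresis. Bidirectional fit versus DMSO baseline.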

Test [2] deals with CCAAT/enhancer-binding protein beta (Homo sapiens) (UniProt P17676). The test can be described thus: ATG_C_EBP_CIS: Attagene CIS-FACTORIAL HepG2 Assay for human CCAAT/Enhancer Binding Protein (C/EBP) beta (AID 2282927). Particulars: HepG2 Attagene cis-factorial transcription factor reporter; actives raise or lower the signal. The essentials: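 Transiently transfected HepG2 (MRTU library, endogenous TF-driven promoters); 24 h dosing; total RNA → oligo(dT) RT → PCR → 6-FAM primer extension → HpaI digest → CE; fit bidirectionally vs DMSO.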
CCAAT/enhancer-binding protein beta (Homo sapiens), sequence (P17676 whole entry, looked up): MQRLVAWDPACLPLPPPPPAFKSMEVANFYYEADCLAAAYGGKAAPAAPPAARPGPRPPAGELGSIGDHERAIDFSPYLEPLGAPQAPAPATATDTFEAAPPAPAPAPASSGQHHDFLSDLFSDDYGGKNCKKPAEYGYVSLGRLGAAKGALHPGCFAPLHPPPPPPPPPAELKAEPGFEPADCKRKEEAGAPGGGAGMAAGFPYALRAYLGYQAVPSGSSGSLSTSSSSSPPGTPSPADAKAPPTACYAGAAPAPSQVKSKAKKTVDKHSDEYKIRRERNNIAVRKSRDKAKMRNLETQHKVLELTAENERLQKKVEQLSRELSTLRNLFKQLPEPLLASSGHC

Test [3] can be described thus: ATG_CMV_CIS: Attagene CIS-FACTORIAL HepG2 Assay for human CMV (Internal Marker) (AID 2282928).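 Further: endpoint acts as a background internal control marker rather than a target.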 The following applies: HepG2 CMV promoter reporter, transcription factor profiling; actives raise or lower the signal. A digest of the protocol:
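CMV internal-marker background readout in transiently transfected HepG2 cells bearing cis-regulated reporter units. Reporter mRNA is measured 24 h after dosing by RT-PCR and capillary electrophoresis, with bidirectional fitting against DMSO.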

The target in test [4] is Aryl hydrocarbon receptor (Homo sapiens) (UniProt P35869). Nature of the test: ATG_Ahr_CIS: Attagene CIS-FACTORIAL HepG2 Assay for human Aryl Hydrocarbon Receptor (Ahr) (AID 2282930). Particulars: HepG2 AhR cis-factorial reporter transcription; actives raise or lower the signal. The essentials: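 Read-out: reporter mRNA quantified by RT-PCR with fluorescent primer extension and capillary electrophoresis. Human HepG2 liver cells carried transfected cis-promoter reporter units and were exposed to chemical for 24 h; gain or loss fitted relative to DMSO.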
Aryl hydrocarbon receptor (Homo sapiens), sequence (P35869 whole entry, looked up): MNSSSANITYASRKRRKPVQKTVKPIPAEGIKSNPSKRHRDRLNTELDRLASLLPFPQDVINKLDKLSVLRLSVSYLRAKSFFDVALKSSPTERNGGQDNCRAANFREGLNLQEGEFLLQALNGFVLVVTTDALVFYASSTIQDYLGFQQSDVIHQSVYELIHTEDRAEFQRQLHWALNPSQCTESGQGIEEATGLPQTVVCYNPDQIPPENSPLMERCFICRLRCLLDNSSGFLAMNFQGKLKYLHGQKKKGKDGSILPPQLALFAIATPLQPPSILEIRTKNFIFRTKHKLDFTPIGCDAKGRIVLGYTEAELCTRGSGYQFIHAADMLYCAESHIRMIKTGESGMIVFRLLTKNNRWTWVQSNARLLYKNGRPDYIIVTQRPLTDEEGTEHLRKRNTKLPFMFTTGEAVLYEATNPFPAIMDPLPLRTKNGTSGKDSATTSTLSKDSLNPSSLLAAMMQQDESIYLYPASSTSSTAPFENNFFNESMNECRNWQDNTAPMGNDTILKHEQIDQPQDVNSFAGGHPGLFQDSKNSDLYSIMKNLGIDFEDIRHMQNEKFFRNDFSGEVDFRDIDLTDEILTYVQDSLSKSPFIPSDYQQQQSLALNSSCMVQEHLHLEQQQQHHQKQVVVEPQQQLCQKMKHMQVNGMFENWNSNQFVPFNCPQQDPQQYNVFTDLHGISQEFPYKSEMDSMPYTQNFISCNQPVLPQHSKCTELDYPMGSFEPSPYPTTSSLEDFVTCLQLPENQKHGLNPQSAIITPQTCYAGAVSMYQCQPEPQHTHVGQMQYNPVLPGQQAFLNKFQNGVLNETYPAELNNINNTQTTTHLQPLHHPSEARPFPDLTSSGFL

Test [5] in a line: ATG_AP_2_CIS: Attagene CIS-FACTORIAL HepG2 Assay for human Activator Protein 2 (AP-2) (AID 2282932). The following applies: HepG2 AP-2 cis-reporter, Attagene transcription factor profiling; actives raise or lower the signal. A digest of the protocol:
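HepG2 cells transiently transfected with cis-element reporter units and exposed for 24 h. Reporter mRNA measured by RT-PCR, FAM labelling, HpaI digestion and capillary electrophoresis. Changes in either direction fitted relative to DMSO.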

Test [6] in a line: ATG_BRE_CIS: Attagene CIS-FACTORIAL HepG2 Assay for human Bone Morphogenetic Protein (BMP) Response Element (BRE) (AID 2282933). Particulars: HepG2 BMP response element reporter, Attagene transcription factor profiling; actives raise or lower the signal. The essentials: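 After a 24 h chemical treatment, transiently transfected HepG2 cells were lysed for RNA; reporter transcripts were quantified by fluorescent RT-PCR and capillary electrophoresis, normalised to DMSO.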

Test [7] concerns the target Transcription factor E2F1 (Homo sapiens) (UniProt Q01094). The test can be described thus: ATG_E2F_CIS: Attagene CIS-FACTORIAL HepG2 Assay for human E2F Transcription Factor 1 (AID 2282935). The following applies: HepG2 Attagene cis-reporter, E2F reporter RNA transcripts; actives raise or lower the signal. A digest of the protocol:
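Endogenous E2F1 activity read through cis-promoter reporter units transfected into HepG2. After 24 h compound treatment, reporter mRNA measured by RT-PCR, HpaI digestion and capillary electrophoresis. Bidirectional fit versus DMSO.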

A short description of test [8]: ATG_E_Box_CIS: Attagene CIS-FACTORIAL HepG2 Assay for human Enhancer Box (E-box) (AID 2282936). The following applies: HepG2 E-box cis-reporter transcription, actives raise or lower the signal. The essentials:
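HepG2 cells transiently transfected with multiplexed cis-element reporter units, dosed 24 h; reporter mRNA quantified by RT-PCR, 6-FAM labelling, HpaI digestion and capillary electrophoresis. E-box (USF1) signal fitted bidirectionally vs DMSO.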

Test [9] in a line: ATG_M_61_CIS: Attagene CIS-FACTORIAL HepG2 Assay for M61 Transcription Factor (Internal Marker) (AID 2282937). Particulars: HepG2 Attagene CIS-FACTORIAL M61 internal marker reporter; actives raise or lower the signal. The essentials: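 Multiplexed reporter mRNA assay, HepG2 human hepatoma cells, 24 h treatment. Signal: FAM-labelled, HpaI-digested RT-PCR fragments by CE. Fit: bidirectional, baseline DMSO.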

The nature of test [10]: ATG_EGR_CIS: Attagene CIS-FACTORIAL HepG2 Assay for human Early Growth Response 1 (EGR1) (AID 2282938). The following applies: HepG2 Attagene CIS-FACTORIAL EGR reporter mRNA; actives raise or lower the signal. A digest of the protocol: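 Multiplexed cis-reporter system in human hepatoma HepG2 cells, transiently transfected. Cells are dosed for 24 h; reporter transcripts are amplified, fluorescently tagged and sized by capillary electrophoresis, with DMSO as negative control.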

The nature of test [11]: ATG_M_19_CIS: Attagene CIS-FACTORIAL HepG2 Assay for M19 Transcription Factor (Internal Marker) (AID 2282939). The following applies: HepG2 Attagene CIS-FACTORIAL M19 internal marker reporter; actives raise or lower the signal. A digest of the protocol: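 In this multiplexed cell assay, transiently transfected HepG2 reporter units report endogenous transcription-factor activity; after 24 hours of treatment, labelled reporter cDNA fragments are quantified by capillary electrophoresis and fitted bidirectionally against DMSO.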

Test [12] can be described thus: ATG_ERE_CIS: Attagene CIS-FACTORIAL HepG2 Assay for Estrogen Response Element (ERE) (AID 2282940). Particulars: HepG2 ERE cis-reporter, Attagene RNA transcript; actives raise or lower the signal. A digest of the protocol:
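Measuring endogenous transcription factor output, the assay doses transfected HepG2 cells for 24 hours and quantifies reporter transcripts by fluorescent RT-PCR and capillary electrophoresis, with DMSO as baseline.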

The target in test [13] is Hepatocyte nuclear factor 3-beta (Homo sapiens) (UniProt Q9Y261). The test can be described thus: ATG_FoxA2_CIS: Attagene CIS-FACTORIAL HepG2 Assay for human Forkhead box A2 (FOXA2) (AID 2282942). The following applies: HepG2 cis-reporter transcription factor activity, 24 h; actives raise or lower the signal. A digest of the protocol:
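Multiplexed cis-element reporter assay in transiently transfected HepG2. Twenty-four hours post-dosing, RNA was reverse-transcribed, amplified, FAM-labelled, HpaI-digested and separated by CE. Activity gain or loss relative to DMSO.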

The nature of test [14]: ATG_FoxO_CIS: Attagene CIS-FACTORIAL HepG2 Assay for human Forkhead box O (FoxO) (AID 2282943). The following applies: HepG2 Attagene cis-reporter, FoxO element, mRNA; actives raise or lower the signal. The essentials: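 Read-out: fluorescence of 6-FAM-labelled reporter cDNA fragments resolved by capillary electrophoresis. Transiently transfected HepG2 cells were dosed for 24 h; activity fitted in both directions relative to DMSO controls.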

Test [15] can be described thus: ATG_GATA_CIS: Attagene CIS-FACTORIAL HepG2 Assay for human GATA Binding Protein (AID 2282944). The following applies: HepG2 GATA cis-element reporter, Attagene multiplex mRNA; actives raise or lower the signal. A digest of the protocol: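 Measures endogenous transcription factor-driven reporter mRNA in HepG2 cells transiently carrying cis-regulated constructs. 24 h dosing; RNA via oligo(dT) reverse transcription, PCR, HpaI digestion, capillary electrophoresis; fitted relative to DMSO.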

Test [16] in a line: ATG_GLI_CIS: Attagene CIS-FACTORIAL HepG2 Assay for human Zinc Finger Protein GLI1 (AID 2282945). Particulars: HepG2, Attagene cis-factorial reporter mRNA, GLI element; actives raise or lower the signal. A digest of the protocol: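 Transiently transfected HepG2 cells report endogenous transcription factor activity via cis-element-driven reporter units. After 24 h compound exposure, reporter mRNA was measured by RT-PCR with capillary electrophoresis; bidirectional fitting against DMSO baseline.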

A short description of test [17]: ATG_AP_1_CIS: Attagene CIS-FACTORIAL HepG2 Assay for human Activator Protein 1 (AP-1) (AID 2282931). The following applies: HepG2 Attagene cis-factorial AP-1 reporter mRNA; actives raise or lower the signal. The essentials: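 We transfected HepG2 cells transiently with a set of cis-regulated reporter transcription units, dosed them for 24 h, and quantified reporter mRNA via RT-PCR and capillary electrophoresis, scoring gain or loss of signal relative to DMSO.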

The target in test [18] is Retinoic acid receptor alpha (Homo sapiens) (UniProt P10276). Nature of the test: ATG_DR5_RAR_CIS: Attagene CIS-FACTORIAL HepG2 Assay for human Retinoic Acid Receptor Alpha (RARE), DR5 submotif (AID 2282934). Particulars: HepG2 Attagene cis-factorial RARE DR5 reporter, mRNA; actives raise or lower the signal. The essentials:
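Read-out: DR5-driven reporter transcript measured by RT-PCR, 6-FAM primer extension, HpaI digest and capillary electrophoresis. Human HepG2 liver cells carry transiently transfected cis-element reporter constructs; dosing lasts 24 h. Gain or loss of signal fitted against DMSO baseline.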

Test [19] can be described thus: ATG_Ets_CIS: Attagene CIS-FACTORIAL HepG2 Assay for human Erythroblast Transformation Specific (ETS) (AID 2282941). Particulars: HepG2 ETS cis-reporter transcription, actives raise or lower the signal. The essentials: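 HepG2 cells transfected with multiple cis-regulated reporter units measuring endogenous ETS-driven transcription, 24 h after dosing. Reporter mRNA quantified by RT-PCR with capillary electrophoresis; bidirectional fit relative to DMSO.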

A short description of test [20]: ATG_DR4_LXR_CIS: Attagene CIS-FACTORIAL HepG2 Assay for human Liver X Receptor (LXR), DR4 submotif (AID 2282929). The following applies: HepG2 Attagene DR4 cis-reporter, mRNA transcription; actives raise or lower the signal. The essentials:
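Transiently transfected HepG2 liver cells; cis-regulated reporters; 24 h dosing. RT-PCR plus CE read-out of reporter mRNA. DMSO baseline, bidirectional curve fitting.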

Activity calls are given as the source filed them. How the source made its calls: active means hit-call score of the fitted dose curve at least 0.9, where 1 is the maximum; inactive means score below 0.9.

Hepatocyte nuclear factor 3-beta (Homo sapiens), sequence (Q9Y261 whole entry, looked up): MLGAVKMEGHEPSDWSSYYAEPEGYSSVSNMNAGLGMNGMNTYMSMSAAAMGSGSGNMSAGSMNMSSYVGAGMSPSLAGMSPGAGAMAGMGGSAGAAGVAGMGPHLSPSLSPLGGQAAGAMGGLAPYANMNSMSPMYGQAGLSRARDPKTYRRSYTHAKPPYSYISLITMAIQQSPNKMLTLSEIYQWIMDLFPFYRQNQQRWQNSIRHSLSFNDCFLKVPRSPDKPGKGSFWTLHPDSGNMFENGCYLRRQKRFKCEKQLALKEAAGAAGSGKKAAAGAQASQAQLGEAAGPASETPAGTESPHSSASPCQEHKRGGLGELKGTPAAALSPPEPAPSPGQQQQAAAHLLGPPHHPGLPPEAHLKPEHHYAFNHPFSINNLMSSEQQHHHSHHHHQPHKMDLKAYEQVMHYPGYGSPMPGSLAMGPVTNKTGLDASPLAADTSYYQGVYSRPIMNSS
Transcription factor E2F1 (Homo sapiens), sequence (Q01094 whole entry, looked up): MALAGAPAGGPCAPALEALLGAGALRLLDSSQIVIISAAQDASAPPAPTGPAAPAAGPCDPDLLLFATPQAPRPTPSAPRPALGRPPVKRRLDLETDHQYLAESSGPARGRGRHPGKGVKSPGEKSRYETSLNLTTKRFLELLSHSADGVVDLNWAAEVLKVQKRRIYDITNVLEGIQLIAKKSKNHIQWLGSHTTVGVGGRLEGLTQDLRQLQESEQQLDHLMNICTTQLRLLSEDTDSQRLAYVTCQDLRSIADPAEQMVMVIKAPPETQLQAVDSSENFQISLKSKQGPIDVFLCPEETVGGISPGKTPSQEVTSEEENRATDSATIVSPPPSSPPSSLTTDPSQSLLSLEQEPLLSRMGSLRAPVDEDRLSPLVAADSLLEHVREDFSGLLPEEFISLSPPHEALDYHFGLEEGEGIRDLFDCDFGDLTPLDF
Retinoic acid receptor alpha (Homo sapiens), sequence (P10276 whole entry, looked up): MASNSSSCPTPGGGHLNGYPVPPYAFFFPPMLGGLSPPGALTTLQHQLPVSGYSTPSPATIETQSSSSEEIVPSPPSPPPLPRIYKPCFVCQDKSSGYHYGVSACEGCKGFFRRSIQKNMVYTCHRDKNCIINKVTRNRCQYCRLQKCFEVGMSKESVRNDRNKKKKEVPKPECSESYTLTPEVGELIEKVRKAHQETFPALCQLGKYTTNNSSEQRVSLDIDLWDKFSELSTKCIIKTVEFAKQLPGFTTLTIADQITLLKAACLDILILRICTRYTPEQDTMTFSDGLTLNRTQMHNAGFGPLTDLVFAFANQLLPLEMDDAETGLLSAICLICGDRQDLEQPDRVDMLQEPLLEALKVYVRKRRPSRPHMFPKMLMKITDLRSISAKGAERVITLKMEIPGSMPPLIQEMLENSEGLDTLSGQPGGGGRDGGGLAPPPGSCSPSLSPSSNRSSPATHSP

With `Nc1cccc(S(=O)(=O)c2cccc(N)c2)c1`, the compound was called inactive in [1], in test [2], in [3], in test [4], in [5] and in test [6]. For the same compound, the result in test [7], in test [8], in test [9], in test [10], in [11] and in [12] was inactive. Besides, the compound was classed as inactive in test [13], in test [14], in test [15] and in test [16].
For `CC1(C)OC[C@@H]2O[C@@]3(C(=O)O)OC(C)(C)O[C@H]3[C@@H]2O1`, the compound was called inactive in [1], in [2], in test [3], in test [4], in [17] and in [5]. Moreover, the compound was classed as inactive in test [6], in test [18], in [8], in [9], in test [10] and in [11]. Further, the compound was classed as inactive in test [19], in test [13], in test [14], in test [15] and in test [16].
`CC(C)(C)C(=O)c1ccccc1`: the call in [1], in [2], in [4], in [17], in test [5] and in test [6] was inactive. Further, the outcome in test [7], in test [8], in test [9], in test [10], in test [11] and in test [12] was inactive. Besides, the compound was classed as inactive in test [19], in test [13], in [14], in [15] and in test [16].
For `OCCOc1cccc(OCCO)c1`, the compound was called inactive in test [1], in test [2], in test [20], in test [17], in test [5] and in [6]. The result in test [18], in test [7], in test [8], in [9], in test [10] and in [11] was inactive. Also, the call in test [19], in [13], in [14], in test [15] and in test [16] was inactive.
Regarding `CC(C)c1cccc(O)c1`, the compound was called inactive in test [1], in test [2], in test [20], in [4], in [17] and in test [5]. Besides, the result in test [6], in [7], in test [9], in [10], in test [11] and in test [19] was inactive. The call in test [13], in [14], in test [15] and in test [16] was inactive. The concentration at half-maximal activity (AC50) (as a rule, the concentration at which the activity in the assay is half-maximal) in test [12] is 104 µM (active).
As to `C=C(C)C1CCC(C)CC1O` (centres undefined), the compound was called inactive in test [1], in [2], in test [20], in test [4], in test [17] and in test [5]. For the same compound, the result in test [6], in test [7], in test [8], in test [9], in [10] and in test [11] was inactive. In addition, the outcome in test [19], in [13], in test [14], in test [15] and in [16] was inactive.
Take `CC1COc2ccccc2N1C(=O)C(Cl)Cl` (centres undefined): the call in test [1], in test [2], in test [20], in [4], in test [5] and in test [6] was inactive. Also, the compound was classed as inactive in test [7], in [8], in test [9], in test [11], in test [12] and in [19]. Also, the compound was classed as inactive in [15] and in [16]. In addition, the results for the half-maximal activity concentration (AC50) in test [17], in test [10] and in test [14] were 27.4 µM (active), 41.1 µM (active) and 21 µM (active), respectively.
Consider `COC(C(=O)O)c1ccccc1` (centres undefined), for which the result in [1], in test [2], in [20], in [4], in test [17] and in [5] was inactive. Also, the outcome in [6], in test [7], in [8], in test [9], in test [10] and in test [11] was inactive. Moreover, the compound was classed as inactive in [19], in [13], in test [14] and in test [16].
